In PubChem BioAssay (NCI):
This is part of a sample that, as a whole, favours compounds with a hit. Of some 83,000 tested, about 20% had one in any assay.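 Compound tested at a single concentration for 48 hours in 96-well plates; a percent growth value below 10 was scored as active.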 Values without a mark were called inactive. The source made the active and inactive calls.

Test system: UACC-62 melanoma
Assay: NCI-60 one-dose screen, 48 h (100 = growth as untreated, 0 = no growth, -100 = all killed)
Details: 10 µM

In order of rising growth:
1. CC1=CSC2=NC(c3ccc(Cl)c(Cl)c3)=CC(c3ccc(Cl)cc3)N12 (stereo not drawn)  10.6%
2. c1ccc(OCCC[P+](c2ccccc2)(c2ccccc2)c2ccccc2)cc1  14.6%
3. c1ccc(CC(NCCNC(Cc2ccccc2)c2ccccc2)c2ccccc2)cc1 (stereo not drawn)  16%
4. COc1ccc(-c2nnc(COc3ccc(NC(=O)Nc4cccc(C(F)(F)F)c4)cc3F)o2)cc1  17.1%
5. COc1cc(CSc2nc3ccc(C)cc3c(=O)n2Cc2ccccc2)cc(OC)c1OC  21.4%
6. CCOC(=O)Nc1ccc2c(c1)C(=O)N(CC)c1ccccc1O2  21.5%
7. Nc1ccn([C@@H]2O[C@H](COP(=O)(O)O[C@@H]3C[C@H](n4cc(F)c(=O)[nH]c4=O)O[C@@H]3COP(=O)(O)O[C@@H]3C[C@H](n4cc(F)c(=O)[nH]c4=O)O[C@@H]3COP(=O)(O)O[C@@H]3C[C@H](n4cc(F)c(=O)[nH]c4=O)O[C@@H]3COP(=O)(O)O[C@@H]3C[C@H](n4cc(F)c(=O)[nH]c4=O)O[C@@H]3COP(=O)(O)O[C@@H]3C[C@H](n4cc(F)c(=O)[nH]c4=O)O[C@@H]3COP(=O)(O)O[C@@H]3C[C@H](n4cc(F)c(=O)[nH]c4=O)O[C@@H]3COP(=O)(O)O[C@@H]3C[C@H](n4cc(F)c(=O)[nH]c4=O)O[C@@H]3COP(=O)(O)O[C@@H]3C[C@H](n4cc(F)c(=O)[nH]c4=O)O[C@@H]3COP(=O)(O)O[C@@H]3C[C@H](n4cc(F)c(=O)[nH]c4=O)O[C@@H]3COP(=O)(O)O[C@@H]3C[C@H](n4cc(F)c(=O)[nH]c4=O)O[C@@H]3COP(=O)(O)OCCOCCOCCOCCOCCOCCO)[C@H](O)C2O)c(=O)n1 (stereo partly drawn)  25.6%
8. COc1ccc(S(=O)(=O)Nc2cc(/C=C\c3cc(OC)c(OC)c(OC)c3)ccc2OC)cc1  27.8%
9. COc1ccccc1S(=O)(=O)Nc1ccc2c(c1)CN(C)C(=O)N2  29.3%
10. COc1ccc2oc(=O)cc(C(c3ccc[nH]3)c3ccc[nH]3)c2c1  30.7%
11. CCCCn1c(=O)[nH]c(N)c(C(c2ccc(Cl)cc2)c2c(N)[nH]c(=O)n(CCCC)c2=O)c1=O  41.3%
12. Fc1ccc(Nc2ccnc(N3CCN(c4ccnc5cc(Cl)ccc45)CC3)n2)cc1  45.3%
13. Cc1noc(C)c1-c1ccc2nc(NC(=O)[C@H]3CCN(C#N)C3)cn2c1  77.7%
14. CC(=O)n1nc(C(=O)OC(C)(C)C)c2cc(F)c(F)cc21  80.3%
15. CCOC(=O)Cn1nnc(-c2ccc(OCc3ccccc3F)cc2)n1  81.4%
16. Cc1ccc(-n2nnc3c(sc4ccccc43)c2=O)cc1  85.4%
17. CCc1c(C)[nH]c(=O)c(C(N)=O)c1C#N  88.4%
18. COc1ccc(C(=O)/C=C/c2cc(-c3ccc4c(c3)OCO4)n[nH]2)cc1OC  88.9%
19. COc1cc(-c2nc3ccc(C)cc3[nH]2)ccc1OCc1nnc(-c2ccc(CC(C)C)cc2)o1  90.3%
20. Cn1cnc([N+](=O)[O-])c1/C=C1\Oc2ccc(Cl)cc2C1=O  91.1%
21. CCOc1ccc2c(c1)CC[C@@H]1[C@@H]2CC[C@]2(C)[C@@H](O)[C@@H](O)C[C@@H]12  94.4%
22. COc1ccc(/C(CS(=O)(=O)c2ccccc2)=N\O)cc1  95.1%
23. C[N+]1=C(/C=C/c2ccc(I)cc2)C(C)(C)c2ccccc21  95.3%
24. COC(=O)c1c(C)nc(Nc2nc3ccccc3s2)nc1-c1ccc(Cl)cc1Cl  96.1%
25. Cc1ccc2nc(-c3ccc(OCC(=O)N=Nc4c(O)[nH]c5ccccc45)cc3)[nH]c2c1  96.5%
26. COc1ccc2nc(C)cc(Nc3ccc(Cl)cc3)c2c1  99%
27. COc1ccc(COC(=O)CC(C)C)cc1  99.3%
28. CCOC(=O)c1cc(-c2ccccc2)nc(N)n1  99.9%
29. CC1(CO)CCCC12OCCO2 (stereo not drawn)  100%
30. COc1ccc(OC)c([N+](=O)[O-])c1C=O  100%
31. CCCCCCCCCCCC(=O)NCCCN(C)C  101%
32. Cc1ccc(C)c2c1sc1nc3n[nH]c(N)c3c(=N)n12  108%
33. O=C(O)CCCCSCCCCC(=O)O  109%

`Nc1ccc(C2=CC(c3ccc(Cl)cc3)N3C=CSC3=N2)cc1` (stereo not drawn) was tested, and the growth was -67.1% (active).
In the case of `COc1cc(-c2nc3ccc(C)cc3[nH]2)ccc1OCC(=O)N=Nc1c(O)[nH]c2ccccc12`, the growth was -83.1% (active).
For `COc1ccc(Nc2ccnc(N3CCN(c4ccnc5cc(Cl)ccc45)CC3)n2)cc1`, the growth was -4.07% (active).
`COc1ccc2c(=O)cc(C(Cl)(Cl)Cl)oc2c1` was tested, and the growth was -73.2% (active).
With `CCC(O)c1ccc(Br)cc1NC(=O)c1cccc(Cl)c1` (stereo not drawn) the growth was -27.5% (active).
